Measurements published in PubChem BioAssay.
Activity calls are given as the source filed them.

Key:
[1] = A549 cell viability effects, profiling panel, calcein-AM fluorescence, 48 h, basal (AID 1162); settings: higher = more signal
[2] = adipocyte viability effects, profiling panel, cell-based, 3T3-L1 adipocytes, calcein-AM fluorescence, 48 h, basal (AID 1163); settings: 3T3-L1 adipocytes viability, higher = more signal
[3] = HepG2 cell viability effects, profiling panel, calcein-AM fluorescence, 48 h, basal (AID 1164); settings: higher = more signal
[4] = MM1S cell viability effects, profiling panel, calcein-AM fluorescence, 48 h, basal (AID 1165); settings: higher = more signal;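 further: viability of MM1S multiple myeloma cells under basal unstimulated conditions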
[5] = basal RPMI8226 viability, no added stimulus, profiling panel, cell-based, calcein-AM fluorescence, 48 h, PK04 Diversity Set (AID 1166); settings: RPMI8226 myeloma viability, higher = more signal;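 further: cells grown under basal conditions without added stimulus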
[6] = basal HepG2 mitochondrial membrane potential changes, profiling panel, cell-based, JC-1 fluorescence, 24 h, 100 nL compound (AID 1167); settings: higher = more signal
[7] = basal 3T3-L1 adipocyte mitochondrial potential changes, profiling panel, cell-based, JC-1 fluorescence, 3T3-L1 adipocytes, 24 h, 100 nL compound (AID 1168); settings: JC-1 mitochondrial fluorescence, higher = more signal, called active from +8 up or from −8 down
[8] = basal RPMI8226 mitochondrial membrane potential changes, profiling panel, cell-based, JC-1 fluorescence, 24 h, 100 nL compound (AID 1169); settings: RPMI8226 myeloma, JC-1 mitochondrial potential fluorescence, higher = more signal
[9] = basal MM1S mitochondrial membrane potential changes, profiling panel, cell-based, JC-1 fluorescence, 24 h, 100 nL compound (AID 1170); settings: higher = more signal
[10] = A549 lung cancer cell viability effects, profiling panel, resazurin fluorescence, 24 h, PK04 Diversity Set (AID 1171); settings: higher = more signal, called active from +8 up or from −8 down
Further: test concentration not given here.

| SMILES | z-score [1] | z-score [2] | z-score [3] | z-score [4] | z-score [5] | z-score [6] | z-score [7] | z-score [8] | z-score [9] | z-score [10] |
| --- | --- | --- | --- | --- | --- | --- | --- | --- | --- | --- |
| CC(C)(C)OC(=O)CC[C@@]1(C(=O)NCc2ccccc2)N=C(c2ccc(OCCCO)cc2)O[C@@H]1c1ccccc1 | -0.595 | 1.16 | -0.907 | -2.37 | -3.23 | 1.9 | 4.19 (inactive) | -0.791 | -0.552 | -2.88 (inactive) |
| O=C1C[C@@](C(=O)NCCN2CCOCC2)(c2ccc([N+](=O)[O-])cc2)[C@@H](c2ccc(CO)cc2)N1C1CCCCC1 | 1.16 | 0.936 | 0.339 | 0.324 | 0.633 | 0.899 | 0.295 (inactive) | 0.36 | 1.22 | 0.981 (inactive) |
| Cc1ccc(N2C(=O)c3ccccc3[C@@H](C(=O)NCc3ccccc3)[C@@H]2c2ccc(CO)cc2)nc1 | 1.08 | 1.14 | -0.296 | 0.2 | 1.18 | 0.532 | 1.07 (inactive) | 0.0567 | 0.202 | 0.737 (inactive) |
| O=C/C=C/c1ccc(/C=C/c2ccccc2)cc1 | 1 | -0.111 | -0.167 | -3.21 | -4.46 | -0.228 | 1.26 (inactive) | -0.949 | -2.1 | 0.22 (inactive) |
| NC(=O)[C@H]1[C@@H]2C(=O)O[C@@H](c3ccccc3)[C@@H](c3ccccc3)N2[C@@H](c2ccc(O)cc2)[C@]12C(=O)Nc1ccc(C#CCCO)cc12 | -0.191 | -0.0912 | 0.0926 | -0.664 | 0.0381 | -1.59 | -0.699 (inactive) | -0.583 | 0.196 | -0.0774 (inactive) |
| COC(=O)C[C@H]1O[C@]2(C(=O)N(C)c3ccccc32)[C@@H](C)[C@@H]1[Si](C)(C)c1ccc(OC)cc1 | -0.437 | 2.54 | -0.125 | -0.128 | -2.98 | 0.441 | 1.24 (inactive) | -0.636 | 1.05 | -0.767 (inactive) |
| C=CC[C@@]12N=C(c3ccc(OCCCO)cc3)O[C@@H]1c1ccccc1CN(Cc1ccccc1)C2=O | -0.843 | 2.38 | -1.92 | -3.46 | -4.51 | 0.0441 | -0.218 (inactive) | -1.36 | -1.45 | -1.9 (inactive) |
| COC(=O)[C@@]1(Cc2ccc(OC)cc2)[C@H]2c3cc(C(=O)N(C)C)n(CCc4ccc(OC)c(Br)c4)c3C[C@H]2CN1C(=O)c1ccccc1 | -1.55 | -1.08 | -0.992 | -1.6 | -4.57 | 2.92 | -1.39 (inactive) | -0.855 | -2.23 | -1.39 (inactive) |
| C=C(/C(=C/C[C@@H](OC(=O)c1ccncc1)c1ccc(CO)o1)c1cnc2ccccc2c1)C(C)C | 0.755 | 1.61 | -0.993 | -1.24 | 0.13 | -0.75 | 0.03 (inactive) | 0.0616 | 0.627 | 0.382 (inactive) |
| C=CCOC(=O)[C@@H]1[C@H]2C(=O)O[C@H](c3ccccc3)[C@H](c3ccccc3)N2[C@H](c2ccc(OCCOC(=O)[C@H]3C[C@H]4C(=O)N5CCC[C@H]5C(=O)N4[C@H]3c3ccc(O)cc3)cc2)[C@@]12C(=O)Nc1ccccc12 | 0.17 | 1.25 | -1.06 | -0.222 | -0.931 | -1.16 | 0.597 (inactive) | -0.674 | -0.393 | -0.0653 (inactive) |
| O=C(O)[C@@H]1Cc2c([nH]c3ccccc23)[C@@H](c2ccccc2)N1 | 0.0265 | 1.21 | -0.55 | 0.424 | 0.519 | 0.516 | -0.284 (inactive) | -0.122 | 0.0857 | 0.216 (inactive) |
| C[C@@H]1NC(=O)CC=C[C@@H](C)[C@@H]2C=C[C@H](O)[C@@H](COC(=O)[C@H](C)NC(=O)CC=C[C@@H](C)[C@@H]3C=C[C@H](O)[C@@H](COC1=O)O3)O2 | 0.362 | 1.59 | -0.195 | 0.188 | -1.38 | 1.1 | 0.863 (inactive) | 0.21 | 0.665 | -0.756 (inactive) |
| CC(C)[C@H]1NC(=O)[C@@]23C(=O)N[C@@H](Cc4ccccc4)C2[C@H](C)[C@@]2(C)O[C@H]2C3/C=C/C/C=C\CNC(=O)[C@H](C)NC1=O (stereo not given in full) | 0.011 | 0.657 | -0.614 | 0.434 | -0.938 | -0.458 | -0.0933 (inactive) | 0.279 | 0.498 | 0.0653 (inactive) |
| O=C1C2C=CC(C(O)c3ccccc3)N(n3cnnc3)C2C(=O)N1Cc1ccccc1 (stereo not given) | 0.668 | -0.0533 | 0.765 | 0.2 | -1.68 | 0.323 | 0.129 (inactive) | -0.605 | 0.474 | -1.05 (inactive) |
| CC(C)(C)OC(=O)CC[C@]1(C(=O)NCCN2CCOCC2)N=C(c2ccc(OCCCO)cc2)O[C@H]1c1ccccc1CN=[N+]=[N-] | 0.327 | 1.13 | 0.0133 | 1.31 | -0.722 | -0.131 | 0.289 (inactive) | -0.0354 | 0.671 | 0.619 (inactive) |
| COCCOC(=O)N1C(=O)[C@@]2(c3cc(C#CCNC(N)=O)ccc31)[C@H](c1ccc(OCCO)cc1)N1[C@H](c3ccccc3)[C@H](c3ccccc3)OC(=O)[C@H]1[C@@H]2C(=O)Nc1nc2ccccc2s1 | 0.556 | 1.49 | -0.801 | -0.139 | -0.138 | -3.18 | 2.96 (inactive) | -0.964 | -1.56 | 0.708 (inactive) |
| C=CCc1cccc([C@H]2N[C@H](C(=O)O)CC[C@@H]2C)c1 | 0.382 | 0.624 | -0.484 | -0.543 | 0.665 | 0.489 | -0.0728 (inactive) | 0.602 | 0.345 | 0.553 (inactive) |
| COc1cc2c(cc1OC)CN(C(=O)[C@@H]1[C@H]3C(=O)O[C@H](c4ccccc4)[C@H](c4ccccc4)N3[C@H](c3ccccc3OCCO)[C@@]13C(=O)Nc1ccccc13)CC2 | -0.225 | 1.85 | -0.174 | -0.998 | -0.622 | 0.648 | 3.09 (inactive) | -0.509 | 0.0343 | 0.872 (inactive) |
| O=C1C2C=CC(C(O)Cc3ccccc3)N(Nc3ccc([N+](=O)[O-])cc3)C2C(=O)N1c1ccccc1 (stereo not given) | -0.356 | -0.116 | 0.0181 | 0.568 | -0.0631 | -1.36 | 0.0226 (inactive) | 0.517 | -0.876 | 0.007 (inactive) |
| O=C1O[C@@H](c2ccccc2)[C@@H](c2ccccc2)N2[C@@H](c3ccc(O)cc3)[C@]3(C(=O)Nc4ccc(C#CC5(O)CCCCCC5)cc43)[C@@H](C(=O)Nc3nc4ccccc4s3)[C@H]12 | 1.46 | 2.07 | 0.417 | -1.55 | -1.97 | -2.15 | -0.444 (inactive) | -0.567 | 0.159 | 1.2 (inactive) |
| COC(=O)[C@@]1(Cc2ccccc2)[C@H]2c3cc(C(=O)N4CCCC4)n(CCN4CNCC4=O)c3C[C@H]2CN1C(=O)c1ccccc1 | -0.626 | 0.337 | -0.509 | 0.312 | 0.261 | -0.314 | 0.251 (inactive) | -0.185 | -0.777 | 0.0269 (inactive) |
| COc1ccc([Si](C)(C)[C@H]2[C@H](CCO)O[C@@]3(C(=O)N(Cc4ccc(N5CCCCC5=O)cc4)c4ccccc43)[C@@H]2C)cc1 | -0.124 | 0.705 | -0.263 | -2.59 | -0.628 | 1.05 | 1.04 (inactive) | -0.48 | -0.119 | -2.32 (inactive) |
| CCOC(=O)C[C@H]1[C@H](OC(=O)c2cc3ccccc3oc2=O)[C@@H](NC(=O)C2CCCCC2)c2cc(OCCCO)ccc2N1C(=O)c1ccc2ccccc2n1 | -0.133 | 0.536 | 0.312 | 0.0733 | -0.253 | 0.0115 | -0.734 (inactive) | 0.322 | -0.166 | 0.164 (inactive) |
| O=C1c2ccccc2[C@](Cc2ccccc2I)(C(=O)O)[C@H](c2ccc(CO)cc2)N1C1CCCCC1 | 0.0699 | 2.82 | -0.0275 | 0.832 | -3.14 | 0.0952 | -0.641 (inactive) | -0.193 | 0.148 | 1.07 (inactive) |
| C#CCCCON=C1C[C@@H](O)[C@@H](O)[C@@H]2[C@@H]3C(=O)N(Cc4ccc5c(c4)OCO5)C(=O)[C@@H]3CC[C@@H]12 | 0.347 | -1.2 | -0.61 | 1.03 | 0.351 | 0.722 | 1.44 (inactive) | 0.412 | -1.46 | 0.414 (inactive) |
| CO[C@H]1COC(=O)[C@@H](C)NC(=O)CC=C[C@@H](C)[C@H](OC)COC(=O)CC=C[C@@H]1C | 0.606 | 0.518 | 0.468 | 0.377 | 0.771 | 1.44 | 1.86 (inactive) | -0.0629 | 1.06 | 0.775 (inactive) |
| C=C(COC)C(=O)CC[C@H](OC(=O)c1ccccc1-c1ccccc1C(=O)O)c1cccc(OCCO)c1 | -0.339 | -0.765 | -2.08 | -1.12 | -0.28 | -2.01 | 0.414 (inactive) | 0.231 | -0.0895 | -1.46 (inactive) |
| CCC(=O)[C@]12O[C@@]3([C@@H]4C(=O)OCC[C@@H]41)N(Cc1ccccc1)C(C)=C(C(=O)OC)[C@@H](c1ccccc1)N3C2=O | 0.997 | 0.873 | -0.356 | 0.0552 | 1.08 | 0.499 | 0.995 (inactive) | -0.752 | -0.226 | 0.26 (inactive) |
| O=C(NCc1ccccc1)[C@@]1(CCS(=O)(=O)c2ccccc2)COC(c2ccc(OCCCO)cc2)=N1 | 1.29 | 0.897 | -0.0721 | -2.26 | -0.256 | 1.61 | 1.11 (inactive) | -0.263 | -0.944 | -0.335 (inactive) |
